According to publication PMC7862700, “An all-to-all approach to the identification of sequence-specific readers for epigenetic DNA modifications on cytosine”:

What was measured:
Assay in all cases: DAPPL (digital affinity profiling via proximity ligation, sequencing); 10 mM Tris-HCl pH 7.5, 50 mM NaCl, 1 mM DTT, 4% glycerol, room temperature, 30 min; GST-TFs on glutathione beads, 16-mer random dsDNA library, 0.1% formaldehyde crosslink after washing; high values mean tight binding
FLI1 = biological target: T1, FLI1 (Homo sapiens, UniProt Q01543 1-452); settings: protein: recombinant; tags: N-terminal GST; dsDNA, one strand shown
T1 sequence: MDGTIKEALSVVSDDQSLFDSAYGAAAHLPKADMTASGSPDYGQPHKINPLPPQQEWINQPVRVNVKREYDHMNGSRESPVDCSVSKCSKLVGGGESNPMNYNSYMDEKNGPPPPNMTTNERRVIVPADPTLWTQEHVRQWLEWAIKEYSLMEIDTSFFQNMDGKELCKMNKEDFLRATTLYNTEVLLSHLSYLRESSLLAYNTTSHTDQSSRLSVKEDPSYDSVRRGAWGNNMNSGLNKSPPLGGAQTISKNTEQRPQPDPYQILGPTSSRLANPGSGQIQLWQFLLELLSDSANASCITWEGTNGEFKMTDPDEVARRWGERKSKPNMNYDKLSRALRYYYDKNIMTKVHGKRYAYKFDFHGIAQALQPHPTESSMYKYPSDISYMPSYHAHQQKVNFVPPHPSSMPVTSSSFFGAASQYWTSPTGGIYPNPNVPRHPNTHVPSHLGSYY
Outline: (§1)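 Pools were built from human transcription factors expressed in yeast as GST fusions, captured on glutathione beads and DNA-barcoded, along with a tag-only sample. Incubation with 200 nmole of a 16-mer random double-stranded DNA library lasted 30 min at room temperature in Tris/NaCl/DTT/glycerol buffer, and was followed by washing, 0.1% formaldehyde crosslinking, proximity ligation, PCR amplification and Illumina NextSeq500 sequencing. Binding signal is the quotient of each hexamer's read frequency for a factor and its frequency for the tag-only sample.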

ELK1 = biological target: T2, ELK1 (Homo sapiens, UniProt P19419 1-428); settings: protein: recombinant; tags: N-terminal GST; dsDNA, one strand shown
T2 sequence: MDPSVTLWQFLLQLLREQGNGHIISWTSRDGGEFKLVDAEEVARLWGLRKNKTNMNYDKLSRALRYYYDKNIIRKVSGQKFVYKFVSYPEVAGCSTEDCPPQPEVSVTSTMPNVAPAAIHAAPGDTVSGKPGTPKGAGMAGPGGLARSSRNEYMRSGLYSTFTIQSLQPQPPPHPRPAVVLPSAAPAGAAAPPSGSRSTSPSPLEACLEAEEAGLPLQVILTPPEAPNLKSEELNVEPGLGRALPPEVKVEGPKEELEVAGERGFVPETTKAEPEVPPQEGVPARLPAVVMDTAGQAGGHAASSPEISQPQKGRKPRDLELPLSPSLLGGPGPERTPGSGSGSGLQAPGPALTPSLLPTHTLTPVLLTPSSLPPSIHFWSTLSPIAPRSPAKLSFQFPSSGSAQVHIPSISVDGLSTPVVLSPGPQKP
Outline: as §1

GABPA = biological target: T3, GABPA (Homo sapiens, UniProt Q06546 1-454); settings: protein: recombinant; tags: N-terminal GST; dsDNA, one strand shown
T3 sequence: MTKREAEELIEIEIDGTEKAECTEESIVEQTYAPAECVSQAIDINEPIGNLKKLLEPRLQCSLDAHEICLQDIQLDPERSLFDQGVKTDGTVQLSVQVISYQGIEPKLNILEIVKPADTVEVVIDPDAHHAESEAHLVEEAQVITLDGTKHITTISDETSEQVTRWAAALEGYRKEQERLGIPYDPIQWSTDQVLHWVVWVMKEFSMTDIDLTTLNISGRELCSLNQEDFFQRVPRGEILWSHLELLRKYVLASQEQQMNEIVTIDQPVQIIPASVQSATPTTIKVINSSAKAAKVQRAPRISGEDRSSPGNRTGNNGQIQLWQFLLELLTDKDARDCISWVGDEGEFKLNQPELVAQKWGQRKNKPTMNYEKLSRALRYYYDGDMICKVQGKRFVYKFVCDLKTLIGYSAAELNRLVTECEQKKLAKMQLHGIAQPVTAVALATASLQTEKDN
Outline: as §1

ERG = biological target: T4, ERG (Homo sapiens, UniProt P11308 1-479); settings: protein: recombinant; tags: N-terminal GST; dsDNA, one strand shown
T4 sequence: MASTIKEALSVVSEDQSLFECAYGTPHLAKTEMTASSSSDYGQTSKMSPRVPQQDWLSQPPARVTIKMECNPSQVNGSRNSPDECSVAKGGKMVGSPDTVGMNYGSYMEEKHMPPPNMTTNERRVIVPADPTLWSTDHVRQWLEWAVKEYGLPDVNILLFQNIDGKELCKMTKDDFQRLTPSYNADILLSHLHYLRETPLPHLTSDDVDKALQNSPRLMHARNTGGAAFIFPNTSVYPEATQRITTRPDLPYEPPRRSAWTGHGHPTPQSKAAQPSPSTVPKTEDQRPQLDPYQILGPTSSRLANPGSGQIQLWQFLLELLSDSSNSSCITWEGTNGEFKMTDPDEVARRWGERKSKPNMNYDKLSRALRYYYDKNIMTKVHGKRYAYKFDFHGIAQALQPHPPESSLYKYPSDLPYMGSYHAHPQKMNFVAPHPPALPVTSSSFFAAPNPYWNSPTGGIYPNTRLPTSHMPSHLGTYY
Outline: as §1

ELF1 = ELF1 (Homo sapiens, UniProt P32519 1-619); settings: protein: recombinant; tags: N-terminal GST; dsDNA, one strand shown
Outline: as §1

EHF = biological target: T5, EHF (Homo sapiens, UniProt Q9NZC4 1-300); settings: protein: recombinant; tags: N-terminal GST; dsDNA, one strand shown
T5 sequence: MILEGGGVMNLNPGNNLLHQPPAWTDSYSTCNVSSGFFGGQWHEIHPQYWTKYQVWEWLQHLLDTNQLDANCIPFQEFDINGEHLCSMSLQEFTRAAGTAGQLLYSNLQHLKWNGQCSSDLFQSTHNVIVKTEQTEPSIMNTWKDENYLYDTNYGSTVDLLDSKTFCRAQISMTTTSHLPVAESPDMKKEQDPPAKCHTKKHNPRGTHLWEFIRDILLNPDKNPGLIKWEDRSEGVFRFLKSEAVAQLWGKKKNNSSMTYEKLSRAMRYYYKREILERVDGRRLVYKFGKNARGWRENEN
Outline: as §1

SPI1 = SPI1 (Homo sapiens, UniProt P17947 1-270); settings: protein: recombinant; tags: N-terminal GST; dsDNA, one strand shown
Outline: as §1

SPIB = SPIB (Homo sapiens, UniProt Q01892 1-262); settings: protein: recombinant; tags: N-terminal GST; dsDNA, one strand shown
Outline: as §1

ELK3 = biological target: T6, ELK3 (Homo sapiens, UniProt P41970 1-407); settings: protein: recombinant; tags: N-terminal GST; dsDNA, one strand shown
T6 sequence: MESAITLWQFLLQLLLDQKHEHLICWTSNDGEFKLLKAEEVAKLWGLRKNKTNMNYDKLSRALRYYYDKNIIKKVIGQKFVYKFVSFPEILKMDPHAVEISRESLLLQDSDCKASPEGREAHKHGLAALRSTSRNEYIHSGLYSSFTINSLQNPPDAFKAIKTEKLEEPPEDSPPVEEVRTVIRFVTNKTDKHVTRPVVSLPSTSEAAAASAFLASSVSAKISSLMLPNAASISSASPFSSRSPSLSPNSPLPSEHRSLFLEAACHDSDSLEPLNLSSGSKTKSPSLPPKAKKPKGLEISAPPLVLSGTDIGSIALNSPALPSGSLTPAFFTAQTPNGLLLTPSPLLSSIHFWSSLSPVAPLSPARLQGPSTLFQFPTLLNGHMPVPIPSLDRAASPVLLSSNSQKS
Outline: as §1

FEV = biological target: T7, FEV (Homo sapiens, UniProt Q99581 1-238); settings: protein: recombinant; tags: N-terminal GST; dsDNA, one strand shown
T7 sequence: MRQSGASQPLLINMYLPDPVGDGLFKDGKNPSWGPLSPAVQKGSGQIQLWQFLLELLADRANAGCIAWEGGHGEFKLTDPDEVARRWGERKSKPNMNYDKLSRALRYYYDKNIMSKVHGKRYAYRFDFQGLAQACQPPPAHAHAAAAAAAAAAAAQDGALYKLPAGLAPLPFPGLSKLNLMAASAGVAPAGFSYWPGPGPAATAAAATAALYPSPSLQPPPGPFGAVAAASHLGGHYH
Outline: as §1

ETV5 = ETV5 (Homo sapiens, UniProt P41161 1-510); settings: protein: recombinant; tags: N-terminal GST; dsDNA, one strand shown
Outline: as §1

HSF1 = HSF1 (Homo sapiens, UniProt Q00613 1-529); settings: protein: recombinant; tags: N-terminal GST; chain copies: 3; dsDNA, one strand shown
Outline: as §1

SPIC = biological target: T8, SPIC (Homo sapiens, UniProt Q8N5J4 1-248); settings: protein: recombinant; tags: N-terminal GST; dsDNA, one strand shown
T8 sequence: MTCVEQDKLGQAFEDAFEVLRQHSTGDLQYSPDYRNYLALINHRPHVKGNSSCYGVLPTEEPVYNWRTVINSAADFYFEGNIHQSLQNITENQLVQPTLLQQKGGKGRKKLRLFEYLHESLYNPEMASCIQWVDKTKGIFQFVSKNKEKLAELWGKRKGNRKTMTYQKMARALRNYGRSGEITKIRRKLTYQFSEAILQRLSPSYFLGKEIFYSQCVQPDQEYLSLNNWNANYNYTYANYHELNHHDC
Outline: as §1

ELF4 = ELF4 (Homo sapiens, UniProt Q99607 1-663); settings: protein: recombinant; tags: N-terminal GST; dsDNA, one strand shown
Outline: as §1

ELK4 = biological target: T9, ELK4 (Homo sapiens, UniProt P28324-2 1-405); settings: protein: recombinant; tags: N-terminal GST; dsDNA, one strand shown
T9 sequence: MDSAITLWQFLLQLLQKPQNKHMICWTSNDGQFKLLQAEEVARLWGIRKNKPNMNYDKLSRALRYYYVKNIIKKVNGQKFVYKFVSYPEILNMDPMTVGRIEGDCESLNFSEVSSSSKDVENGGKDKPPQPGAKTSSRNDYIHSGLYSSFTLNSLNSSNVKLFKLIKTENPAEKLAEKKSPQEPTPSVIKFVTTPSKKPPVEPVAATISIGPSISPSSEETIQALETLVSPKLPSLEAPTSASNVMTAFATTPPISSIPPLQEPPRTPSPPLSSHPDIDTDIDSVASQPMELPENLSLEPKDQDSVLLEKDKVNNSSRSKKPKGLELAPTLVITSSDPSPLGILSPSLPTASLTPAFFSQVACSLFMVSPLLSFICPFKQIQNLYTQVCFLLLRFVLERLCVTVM
Outline: as §1

ETV2 = biological target: T10, ETV2 (Homo sapiens, UniProt O00321 1-342); settings: protein: recombinant; tags: N-terminal GST; dsDNA, one strand shown
T10 sequence: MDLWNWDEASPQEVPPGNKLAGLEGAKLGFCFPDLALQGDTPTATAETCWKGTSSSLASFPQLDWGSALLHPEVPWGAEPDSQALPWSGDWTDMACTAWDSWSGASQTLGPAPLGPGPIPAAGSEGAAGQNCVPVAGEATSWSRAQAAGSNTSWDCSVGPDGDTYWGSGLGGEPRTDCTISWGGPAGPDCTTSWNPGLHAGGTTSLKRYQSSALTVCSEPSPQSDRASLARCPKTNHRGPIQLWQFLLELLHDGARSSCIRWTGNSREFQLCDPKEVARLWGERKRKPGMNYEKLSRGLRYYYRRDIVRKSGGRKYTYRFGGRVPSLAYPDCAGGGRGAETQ
Outline: as §1

ELF3 = biological target: T11, ELF3 (Homo sapiens, UniProt P78545 1-371); settings: protein: recombinant; tags: N-terminal GST; dsDNA, one strand shown
T11 sequence: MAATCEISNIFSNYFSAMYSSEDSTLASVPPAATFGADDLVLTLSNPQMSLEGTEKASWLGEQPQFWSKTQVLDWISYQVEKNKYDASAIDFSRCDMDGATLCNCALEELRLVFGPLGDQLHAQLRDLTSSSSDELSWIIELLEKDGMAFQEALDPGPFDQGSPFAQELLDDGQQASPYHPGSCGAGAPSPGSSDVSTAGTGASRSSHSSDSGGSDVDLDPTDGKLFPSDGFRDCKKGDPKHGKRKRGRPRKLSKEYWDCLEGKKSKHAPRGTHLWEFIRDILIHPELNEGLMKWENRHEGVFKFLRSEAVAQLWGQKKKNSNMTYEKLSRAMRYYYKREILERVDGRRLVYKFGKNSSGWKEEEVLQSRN
Outline: as §1

CRX = CRX (Homo sapiens, UniProt O43186 1-299); settings: protein: recombinant; tags: N-terminal GST; dsDNA, one strand shown
Outline: as §1

ETV1 = ETV1 (Homo sapiens, UniProt P50549 1-477); settings: protein: recombinant; tags: N-terminal GST; dsDNA, one strand shown
Outline: as §1

Chain of CRX (O43186 whole entry): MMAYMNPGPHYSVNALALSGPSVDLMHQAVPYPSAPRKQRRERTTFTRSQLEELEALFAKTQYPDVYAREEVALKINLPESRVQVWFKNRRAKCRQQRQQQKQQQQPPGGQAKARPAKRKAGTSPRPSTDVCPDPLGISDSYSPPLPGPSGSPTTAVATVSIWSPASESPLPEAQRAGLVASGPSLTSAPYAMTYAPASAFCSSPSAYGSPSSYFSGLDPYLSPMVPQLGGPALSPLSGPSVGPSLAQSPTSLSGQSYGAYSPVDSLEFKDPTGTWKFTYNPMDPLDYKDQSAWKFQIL
Chain of SPIB (Q01892 whole entry): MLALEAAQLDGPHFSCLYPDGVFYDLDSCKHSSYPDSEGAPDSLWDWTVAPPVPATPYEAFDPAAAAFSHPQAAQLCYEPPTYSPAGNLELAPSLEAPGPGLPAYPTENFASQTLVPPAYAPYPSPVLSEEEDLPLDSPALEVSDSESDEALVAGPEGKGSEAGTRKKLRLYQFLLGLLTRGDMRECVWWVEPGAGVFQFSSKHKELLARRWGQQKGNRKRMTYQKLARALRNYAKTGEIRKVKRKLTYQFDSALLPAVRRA
Chain of ETV5 (P41161 whole entry): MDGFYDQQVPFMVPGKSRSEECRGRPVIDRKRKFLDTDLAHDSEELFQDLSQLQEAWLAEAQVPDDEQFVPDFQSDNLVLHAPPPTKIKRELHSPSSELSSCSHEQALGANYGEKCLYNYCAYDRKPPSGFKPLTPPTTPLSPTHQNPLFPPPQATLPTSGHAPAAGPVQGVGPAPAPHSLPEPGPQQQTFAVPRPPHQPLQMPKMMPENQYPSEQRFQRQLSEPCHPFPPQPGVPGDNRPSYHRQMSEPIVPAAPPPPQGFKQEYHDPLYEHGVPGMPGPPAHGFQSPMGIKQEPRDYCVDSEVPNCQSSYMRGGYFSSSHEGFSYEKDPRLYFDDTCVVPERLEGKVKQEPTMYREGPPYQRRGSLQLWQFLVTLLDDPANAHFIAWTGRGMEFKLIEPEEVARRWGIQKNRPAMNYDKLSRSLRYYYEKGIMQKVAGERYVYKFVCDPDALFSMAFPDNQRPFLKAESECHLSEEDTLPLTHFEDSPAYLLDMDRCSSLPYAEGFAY
Chain of HSF1 (Q00613 whole entry): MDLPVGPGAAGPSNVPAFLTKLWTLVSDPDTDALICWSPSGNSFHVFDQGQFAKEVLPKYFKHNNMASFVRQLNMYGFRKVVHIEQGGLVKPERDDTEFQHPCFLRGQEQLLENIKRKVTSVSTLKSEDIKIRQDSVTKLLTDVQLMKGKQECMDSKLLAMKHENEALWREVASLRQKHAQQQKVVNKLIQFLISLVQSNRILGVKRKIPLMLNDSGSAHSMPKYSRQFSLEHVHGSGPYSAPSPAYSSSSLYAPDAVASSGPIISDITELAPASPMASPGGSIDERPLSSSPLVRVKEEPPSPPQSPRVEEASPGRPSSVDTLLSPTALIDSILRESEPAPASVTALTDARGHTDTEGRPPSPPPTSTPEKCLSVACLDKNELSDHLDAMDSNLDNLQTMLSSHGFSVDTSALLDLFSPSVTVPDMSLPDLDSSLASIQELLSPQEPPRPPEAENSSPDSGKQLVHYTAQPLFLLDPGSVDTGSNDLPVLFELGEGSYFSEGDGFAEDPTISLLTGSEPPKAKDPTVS
Chain of ELF4 (Q99607 whole entry): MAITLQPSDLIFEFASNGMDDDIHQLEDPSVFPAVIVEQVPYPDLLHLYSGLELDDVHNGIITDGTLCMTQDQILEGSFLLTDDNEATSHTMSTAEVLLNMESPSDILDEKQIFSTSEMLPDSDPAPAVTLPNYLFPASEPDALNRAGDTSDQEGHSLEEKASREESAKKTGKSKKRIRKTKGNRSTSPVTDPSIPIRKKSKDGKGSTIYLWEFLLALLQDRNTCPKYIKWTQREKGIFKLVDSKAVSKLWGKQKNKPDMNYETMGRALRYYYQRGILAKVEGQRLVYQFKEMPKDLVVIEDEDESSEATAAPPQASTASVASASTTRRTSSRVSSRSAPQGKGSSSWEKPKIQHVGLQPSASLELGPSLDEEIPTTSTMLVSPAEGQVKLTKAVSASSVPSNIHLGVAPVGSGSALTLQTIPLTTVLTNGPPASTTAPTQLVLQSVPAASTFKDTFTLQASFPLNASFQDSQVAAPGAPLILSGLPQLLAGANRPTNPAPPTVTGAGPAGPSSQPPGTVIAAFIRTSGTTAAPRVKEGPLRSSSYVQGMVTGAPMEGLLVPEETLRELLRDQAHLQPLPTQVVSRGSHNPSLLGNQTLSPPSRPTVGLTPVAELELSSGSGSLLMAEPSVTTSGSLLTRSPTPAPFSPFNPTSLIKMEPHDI
Chain of ELF1 (P32519 whole entry): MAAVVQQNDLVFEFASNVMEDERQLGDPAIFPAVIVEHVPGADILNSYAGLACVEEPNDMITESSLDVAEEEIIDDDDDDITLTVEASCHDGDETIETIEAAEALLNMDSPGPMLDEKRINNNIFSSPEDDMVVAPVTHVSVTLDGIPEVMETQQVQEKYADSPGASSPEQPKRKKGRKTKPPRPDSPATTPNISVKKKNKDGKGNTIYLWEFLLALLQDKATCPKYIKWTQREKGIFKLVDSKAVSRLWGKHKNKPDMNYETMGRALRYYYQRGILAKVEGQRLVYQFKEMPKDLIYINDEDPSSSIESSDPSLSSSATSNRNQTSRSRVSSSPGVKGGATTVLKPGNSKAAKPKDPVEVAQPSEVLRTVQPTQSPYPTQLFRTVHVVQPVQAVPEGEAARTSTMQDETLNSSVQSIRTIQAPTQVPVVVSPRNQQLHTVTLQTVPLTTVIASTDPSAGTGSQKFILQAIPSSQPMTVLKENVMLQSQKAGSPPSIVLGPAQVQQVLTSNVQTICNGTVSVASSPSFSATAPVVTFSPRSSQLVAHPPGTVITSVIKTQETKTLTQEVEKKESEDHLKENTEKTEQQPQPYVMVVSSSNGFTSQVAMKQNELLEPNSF
Chain of ETV1 (P50549 whole entry): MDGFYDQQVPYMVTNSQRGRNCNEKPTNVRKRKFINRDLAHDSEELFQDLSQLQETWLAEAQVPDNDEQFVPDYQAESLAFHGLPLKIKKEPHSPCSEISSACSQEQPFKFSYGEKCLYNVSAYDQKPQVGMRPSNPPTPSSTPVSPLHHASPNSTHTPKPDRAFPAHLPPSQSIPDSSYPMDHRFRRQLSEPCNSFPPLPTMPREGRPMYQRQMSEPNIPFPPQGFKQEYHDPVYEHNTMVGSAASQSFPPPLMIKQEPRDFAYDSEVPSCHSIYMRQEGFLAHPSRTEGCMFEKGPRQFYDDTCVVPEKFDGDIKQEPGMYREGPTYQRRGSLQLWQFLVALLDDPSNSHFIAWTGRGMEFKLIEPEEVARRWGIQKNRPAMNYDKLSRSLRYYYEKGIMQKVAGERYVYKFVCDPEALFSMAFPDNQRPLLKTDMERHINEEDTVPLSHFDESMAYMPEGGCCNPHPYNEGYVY

## AAGCTT
FLI1
  binding signal: 1.31 fold enrichment (6-mer frequency, TF over GST control)
ELK1
  binding signal: 1.33 fold enrichment (6-mer frequency, TF over GST control)
GABPA
  binding signal: 1.22 fold enrichment (6-mer frequency, TF over GST control)
ERG
  binding signal: 1.33 fold enrichment (6-mer frequency, TF over GST control)
ELF1
  binding signal: 1.2 fold enrichment (6-mer frequency, TF over GST control)
EHF
  binding signal: 1.26 fold enrichment (6-mer frequency, TF over GST control)
SPI1
  binding signal: 1.23 fold enrichment (6-mer frequency, TF over GST control)
SPIB
  binding signal: 1.32 fold enrichment (6-mer frequency, TF over GST control)
ELK3
  binding signal: 1.31 fold enrichment (6-mer frequency, TF over GST control)
FEV
  binding signal: 1.16 fold enrichment (6-mer frequency, TF over GST control)
ETV5
  binding signal: 1.25 fold enrichment (6-mer frequency, TF over GST control)
HSF1
  binding signal: 1.84 fold enrichment (6-mer frequency, TF over GST control)
SPIC
  binding signal: 1.24 fold enrichment (6-mer frequency, TF over GST control)
ELF4
  binding signal: 1.25 fold enrichment (6-mer frequency, TF over GST control)
ELK4
  binding signal: 1.39 fold enrichment (6-mer frequency, TF over GST control)
ETV2
  binding signal: 1.31 fold enrichment (6-mer frequency, TF over GST control)
ELF3
  binding signal: 1.29 fold enrichment (6-mer frequency, TF over GST control)
CRX
  binding signal: 2.33 fold enrichment (6-mer frequency, TF over GST control)
ETV1
  binding signal: 1.31 fold enrichment (6-mer frequency, TF over GST control)
